{
  "source": "PubChem BioAssay (Tox21)",
  "experiment": "Nuclear factor erythroid 2-related factor 2/antioxidant responsive element (Nrf2/ARE) small molecule agonists: luciferase reporter gene qHTS assay in human keratinocytes (AID 1919969); also: nearly all actives have a fitted effect of over 35% in size",
  "note": "Records with an inconclusive call do not appear. Where a call stands in place of a potency, no number is given. Calls of active or inactive are those of the source. Calls follow the shape of the full dose curve. Potency is read from the fitted curve at half-maximal effect.",
  "data": [
    {"smiles": "CC(C)Nc1nc(N)nc(Cl)n1", "values": [
      {"measurement": "Potency", "result": "inactive"}
    ]},
    {"smiles": "CCCCCCCCCCc1ccccc1", "values": [
      {"measurement": "Potency", "result": "inactive"}
    ]},
    {"smiles": "C=C/C(C)=C/C/C=C(\\C)CCC=C(C)C", "values": [
      {"measurement": "Potency", "result": "68.6 µM (active)"}
    ]},
    {"smiles": "CCCCN(CCCC)C(=O)N(CCCC)CCCC", "values": [
      {"measurement": "Potency", "result": "61.1 µM (active)"}
    ]},
    {"smiles": "CCN(CC)c1ccc(N)cc1", "values": [
      {"measurement": "Potency", "result": "31.5 µM (active)"}
    ]},
    {"smiles": "C/C(=C\\C(C)CC(C)CC(C)C)C1CC(=O)OC1=O", "note": "(centres undefined)", "values": [
      {"measurement": "Potency", "result": "inactive"}
    ]},
    {"smiles": "C=CCn1c(=O)n([C@@H]2O[C@H](CO)[C@@H](O)[C@H]2O)c2nc(N)[nH]c(=O)c21", "values": [
      {"measurement": "Potency", "result": "inactive"}
    ]},
    {"smiles": "CCOC(=O)c1ccc(OC(=O)CCCCCN=C(N)N)cc1", "values": [
      {"measurement": "Potency", "result": "inactive"}
    ]},
    {"smiles": "N#CCc1ccc(Cl)cc1Cl", "values": [
      {"measurement": "Potency", "result": "inactive"}
    ]},
    {"smiles": "CCN(CC)c1ccc(C=O)cc1", "values": [
      {"measurement": "Potency", "result": "inactive"}
    ]},
    {"smiles": "CC(CC(=O)O)CC(C)(C)C", "note": "(centres undefined)", "values": [
      {"measurement": "Potency", "result": "inactive"}
    ]},
    {"smiles": "CN(C)CCCOC1(Cc2ccccc2)CCCCCC1", "values": [
      {"measurement": "Potency", "result": "inactive"}
    ]},
    {"smiles": "CCCCCCCCCCCCCCCCCCOS(=O)(=O)O", "values": [
      {"measurement": "Potency", "result": "inactive"}
    ]},
    {"smiles": "CCOC(=O)c1ccc(NC(=O)CN2CCCCC2)cc1", "values": [
      {"measurement": "Potency", "result": "inactive"}
    ]},
    {"smiles": "CCCCCCC(CCCCCCCCCCC(=O)OCC(COC(C)=O)OC(C)=O)OC(C)=O", "note": "(centres undefined)", "values": [
      {"measurement": "Potency", "result": "inactive"}
    ]},
    {"smiles": "CC(=O)Oc1cc(C(C)C)c(OCCN(C)C)cc1C", "values": [
      {"measurement": "Potency", "result": "inactive"}
    ]},
    {"smiles": "CCCCCCCCCCCC", "values": [
      {"measurement": "Potency", "result": "inactive"}
    ]},
    {"smiles": "CC(O)c1ccccc1", "note": "(centres undefined)", "values": [
      {"measurement": "Potency", "result": "inactive"}
    ]},
    {"smiles": "CN(C)CCN(C)CCN(C)C", "values": [
      {"measurement": "Potency", "result": "inactive"}
    ]},
    {"smiles": "CC(C)(C)c1ccccc1", "values": [
      {"measurement": "Potency", "result": "inactive"}
    ]},
    {"smiles": "CCCCCCCCCCCCCCBr", "values": [
      {"measurement": "Potency", "result": "inactive"}
    ]},
    {"smiles": "C[C@@H]1O[C@@H](O[C@@H]2[C@@H](O)[C@H](OCCc3ccc(O)c(O)c3)O[C@H](CO[C@@H]3O[C@H](CO)[C@@H](O)[C@H](O)[C@H]3O)[C@H]2OC(=O)/C=C/c2ccc(O)c(O)c2)[C@H](O)[C@H](O)[C@H]1O", "values": [
      {"measurement": "Potency", "result": "inactive"}
    ]},
    {"smiles": "CC(C)(C)c1n[nH]c(=S)n(N)c1=O", "values": [
      {"measurement": "Potency", "result": "inactive"}
    ]},
    {"smiles": "CC(C)=CC(=O)C=C(C)C", "values": [
      {"measurement": "Potency", "result": "inactive"}
    ]},
    {"smiles": "O=C(c1ccco1)N1CCNCC1", "values": [
      {"measurement": "Potency", "result": "inactive"}
    ]},
    {"smiles": "NC(=O)C(=O)N/N=C/c1ccc([N+](=O)[O-])o1", "values": [
      {"measurement": "Potency", "result": "29.8 µM (active)"}
    ]},
    {"smiles": "Oc1ccc(C(O)CNCCCCCCNCC(O)c2ccc(O)c(O)c2)cc1O", "note": "(centres undefined)", "values": [
      {"measurement": "Potency", "result": "inactive"}
    ]},
    {"smiles": "C=C(C)C(=O)OCC(C)(C)COC(=O)C(=C)C", "values": [
      {"measurement": "Potency", "result": "inactive"}
    ]},
    {"smiles": "CCN(CC)CCNC(=O)COc1ccc(Cl)cc1", "values": [
      {"measurement": "Potency", "result": "inactive"}
    ]},
    {"smiles": "CC1(C)OC[C@@H](COC(=O)CCc2ccc(OC[C@@H](O)CNCCNC(=O)N3CCOCC3)cc2)O1", "values": [
      {"measurement": "Potency", "result": "inactive"}
    ]},
    {"smiles": "COc1ccc(C(=O)Nc2ccccc2)cc1[N+](=O)[O-]", "values": [
      {"measurement": "Potency", "result": "inactive"}
    ]},
    {"smiles": "CCOC(=O)C1=NN(c2ccc(Cl)cc2Cl)C(C)(C(=O)OCC)C1", "note": "(centres undefined)", "values": [
      {"measurement": "Potency", "result": "inactive"}
    ]},
    {"smiles": "OCCN1C[C@H](O)[C@@H](O)[C@H](O)[C@H]1CO", "values": [
      {"measurement": "Potency", "result": "inactive"}
    ]},
    {"smiles": "CCCCCOc1ccc(C2SC(=O)NC2=O)cc1OCC", "note": "(centres undefined)", "values": [
      {"measurement": "Potency", "result": "inactive"}
    ]},
    {"smiles": "CC1(C)CC(N)CC(C)(C)N1", "values": [
      {"measurement": "Potency", "result": "inactive"}
    ]},
    {"smiles": "Nc1ccccc1O", "values": [
      {"measurement": "Potency", "result": "47.9 µM (active)"}
    ]},
    {"smiles": "CC(c1cc(C(C)(C)C)cc(C(C)(C)C)c1O)c1cc(C(C)(C)C)cc(C(C)(C)C)c1O", "values": [
      {"measurement": "Potency", "result": "inactive"}
    ]},
    {"smiles": "Clc1ccc2n[nH]nc2c1", "values": [
      {"measurement": "Potency", "result": "inactive"}
    ]},
    {"smiles": "O=C(O)COCC(=O)O", "values": [
      {"measurement": "Potency", "result": "inactive"}
    ]}
  ]
}
